Results: the supplement of paper PMC11732987, “Enantioselective OTUD7B fragment discovery through chemoproteomics screening and high-throughput optimisation” (Communications Chemistry, 2025)

Experiments:
Assay in all cases: log2 ratio of Biotin-Ahx-Ub-VS probe labelling (fragment/DMSO); higher = less target engagement (more negative = stronger competition), active = hit call of the paper (q ≤ 0.05, log2 ratio ≤ -1)
Conditions in all cases: compound concentration: 200 uM; treatment time: 3 h
USP19 = target: T1, USP19 (UniProt O94966)
T1 sequence (whole entry): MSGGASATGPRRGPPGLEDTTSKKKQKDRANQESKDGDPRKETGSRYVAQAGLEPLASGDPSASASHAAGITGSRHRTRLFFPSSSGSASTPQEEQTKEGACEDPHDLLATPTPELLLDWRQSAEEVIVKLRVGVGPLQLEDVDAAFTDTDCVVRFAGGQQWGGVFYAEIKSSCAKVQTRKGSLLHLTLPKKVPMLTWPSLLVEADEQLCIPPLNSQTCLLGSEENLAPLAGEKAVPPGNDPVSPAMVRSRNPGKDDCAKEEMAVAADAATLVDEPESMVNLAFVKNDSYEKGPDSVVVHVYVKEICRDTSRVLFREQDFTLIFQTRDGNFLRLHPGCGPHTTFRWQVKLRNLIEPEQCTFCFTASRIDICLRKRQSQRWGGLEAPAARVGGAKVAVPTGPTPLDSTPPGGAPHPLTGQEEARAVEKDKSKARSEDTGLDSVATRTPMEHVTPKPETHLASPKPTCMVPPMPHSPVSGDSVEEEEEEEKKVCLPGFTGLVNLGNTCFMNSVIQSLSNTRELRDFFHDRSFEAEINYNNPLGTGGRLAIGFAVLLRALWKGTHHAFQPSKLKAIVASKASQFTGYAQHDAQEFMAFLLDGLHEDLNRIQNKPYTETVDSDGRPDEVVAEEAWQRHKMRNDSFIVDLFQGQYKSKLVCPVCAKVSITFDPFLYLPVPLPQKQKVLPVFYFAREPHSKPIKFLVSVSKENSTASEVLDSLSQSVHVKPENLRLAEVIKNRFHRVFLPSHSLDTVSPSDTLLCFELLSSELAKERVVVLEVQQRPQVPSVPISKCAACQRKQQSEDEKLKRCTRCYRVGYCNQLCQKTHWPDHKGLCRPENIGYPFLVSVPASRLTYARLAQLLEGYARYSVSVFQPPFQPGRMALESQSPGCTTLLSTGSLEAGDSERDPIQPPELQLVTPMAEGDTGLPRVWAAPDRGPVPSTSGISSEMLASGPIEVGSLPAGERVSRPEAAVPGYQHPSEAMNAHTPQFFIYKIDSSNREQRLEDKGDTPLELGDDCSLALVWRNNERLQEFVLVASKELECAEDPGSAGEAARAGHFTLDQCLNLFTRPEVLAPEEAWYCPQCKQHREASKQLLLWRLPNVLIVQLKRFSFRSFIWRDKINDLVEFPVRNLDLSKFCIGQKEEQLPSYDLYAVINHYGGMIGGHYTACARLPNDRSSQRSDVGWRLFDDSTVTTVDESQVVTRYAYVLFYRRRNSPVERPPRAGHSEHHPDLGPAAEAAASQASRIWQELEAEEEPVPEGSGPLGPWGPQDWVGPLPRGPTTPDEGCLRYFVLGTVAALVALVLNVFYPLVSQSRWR
How it was run: (§1)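 Triplicate samples of HEK293T lysate, 495 µg each, received fragment at 200 µM or vehicle for 3 h, followed by Biotin-Ahx-Ub-VS (0.5 µM final) for 1 h. After NeutrAvidin enrichment of labelled DUBs and LysC/trypsin digestion, peptides were run by diaPASEF LC-MS/MS. The values are average log2 fragment/vehicle ratios from global-median-normalised Spectronaut label-free quantities, tested by unpaired t-test on proteins having ≥2 unique peptides.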

USP24 = USP24 (UniProt Q9UPU5)
How it was run: as §1

USP25 = target: T2, USP25 (UniProt Q9UHP3)
T2 sequence (whole entry): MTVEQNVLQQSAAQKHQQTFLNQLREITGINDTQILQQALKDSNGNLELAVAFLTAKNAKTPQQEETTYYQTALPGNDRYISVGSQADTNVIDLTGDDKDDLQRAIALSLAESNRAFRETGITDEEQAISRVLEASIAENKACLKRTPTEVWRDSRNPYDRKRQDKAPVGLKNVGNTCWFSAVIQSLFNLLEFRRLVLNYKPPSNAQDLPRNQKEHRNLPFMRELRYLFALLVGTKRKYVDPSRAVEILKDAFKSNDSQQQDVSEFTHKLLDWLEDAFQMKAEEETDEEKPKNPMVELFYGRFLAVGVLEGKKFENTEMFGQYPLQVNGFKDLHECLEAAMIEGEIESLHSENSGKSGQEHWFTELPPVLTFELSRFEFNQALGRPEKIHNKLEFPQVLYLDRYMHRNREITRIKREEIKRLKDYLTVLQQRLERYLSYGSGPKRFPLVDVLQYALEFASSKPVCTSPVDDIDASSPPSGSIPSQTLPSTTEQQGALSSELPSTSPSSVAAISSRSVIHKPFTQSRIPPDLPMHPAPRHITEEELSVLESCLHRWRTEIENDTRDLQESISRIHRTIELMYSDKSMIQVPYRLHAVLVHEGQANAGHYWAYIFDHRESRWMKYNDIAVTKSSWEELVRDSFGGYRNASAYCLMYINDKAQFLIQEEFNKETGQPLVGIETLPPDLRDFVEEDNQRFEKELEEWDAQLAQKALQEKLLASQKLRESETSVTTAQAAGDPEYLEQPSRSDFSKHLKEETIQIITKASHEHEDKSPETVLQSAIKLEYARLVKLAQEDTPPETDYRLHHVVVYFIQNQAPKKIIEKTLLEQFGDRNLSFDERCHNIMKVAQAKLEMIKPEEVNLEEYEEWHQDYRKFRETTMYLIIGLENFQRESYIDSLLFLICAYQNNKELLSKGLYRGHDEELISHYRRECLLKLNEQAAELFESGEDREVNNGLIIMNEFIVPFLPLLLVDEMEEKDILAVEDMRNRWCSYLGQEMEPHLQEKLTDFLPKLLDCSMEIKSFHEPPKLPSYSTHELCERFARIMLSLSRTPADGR
How it was run: as §1

USP28 = target: T3, USP28 (UniProt Q96RU2)
T3 sequence (whole entry): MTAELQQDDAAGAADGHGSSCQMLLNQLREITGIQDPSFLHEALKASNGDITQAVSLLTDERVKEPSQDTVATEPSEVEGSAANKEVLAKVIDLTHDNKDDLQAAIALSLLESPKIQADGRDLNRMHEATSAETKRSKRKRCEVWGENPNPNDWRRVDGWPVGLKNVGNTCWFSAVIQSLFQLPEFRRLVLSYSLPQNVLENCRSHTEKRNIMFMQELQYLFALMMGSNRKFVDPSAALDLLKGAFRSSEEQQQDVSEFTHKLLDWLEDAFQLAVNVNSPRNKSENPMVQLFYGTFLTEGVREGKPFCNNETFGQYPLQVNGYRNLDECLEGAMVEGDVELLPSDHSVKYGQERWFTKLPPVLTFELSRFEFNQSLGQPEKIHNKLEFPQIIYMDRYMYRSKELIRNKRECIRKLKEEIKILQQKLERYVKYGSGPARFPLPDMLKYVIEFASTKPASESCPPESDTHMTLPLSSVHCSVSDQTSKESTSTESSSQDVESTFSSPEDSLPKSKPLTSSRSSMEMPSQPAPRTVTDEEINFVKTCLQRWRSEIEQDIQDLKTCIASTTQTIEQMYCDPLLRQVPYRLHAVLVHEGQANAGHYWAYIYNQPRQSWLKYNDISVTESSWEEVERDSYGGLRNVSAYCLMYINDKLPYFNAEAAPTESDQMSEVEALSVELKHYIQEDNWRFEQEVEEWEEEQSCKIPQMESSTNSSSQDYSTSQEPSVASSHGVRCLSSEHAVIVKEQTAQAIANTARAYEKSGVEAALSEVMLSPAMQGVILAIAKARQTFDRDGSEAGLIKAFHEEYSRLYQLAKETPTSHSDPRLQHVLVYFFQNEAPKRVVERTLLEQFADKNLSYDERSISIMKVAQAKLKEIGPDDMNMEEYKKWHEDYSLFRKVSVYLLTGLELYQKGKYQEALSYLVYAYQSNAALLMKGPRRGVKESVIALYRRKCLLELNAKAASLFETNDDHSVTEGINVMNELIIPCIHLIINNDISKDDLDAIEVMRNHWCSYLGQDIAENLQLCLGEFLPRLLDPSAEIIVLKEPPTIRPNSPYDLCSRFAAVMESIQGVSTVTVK
How it was run: as §1

Measured: log2 ratio of Biotin-Ahx-Ub-VS probe labelling

Chain of USP24 (Q9UPU5 whole entry): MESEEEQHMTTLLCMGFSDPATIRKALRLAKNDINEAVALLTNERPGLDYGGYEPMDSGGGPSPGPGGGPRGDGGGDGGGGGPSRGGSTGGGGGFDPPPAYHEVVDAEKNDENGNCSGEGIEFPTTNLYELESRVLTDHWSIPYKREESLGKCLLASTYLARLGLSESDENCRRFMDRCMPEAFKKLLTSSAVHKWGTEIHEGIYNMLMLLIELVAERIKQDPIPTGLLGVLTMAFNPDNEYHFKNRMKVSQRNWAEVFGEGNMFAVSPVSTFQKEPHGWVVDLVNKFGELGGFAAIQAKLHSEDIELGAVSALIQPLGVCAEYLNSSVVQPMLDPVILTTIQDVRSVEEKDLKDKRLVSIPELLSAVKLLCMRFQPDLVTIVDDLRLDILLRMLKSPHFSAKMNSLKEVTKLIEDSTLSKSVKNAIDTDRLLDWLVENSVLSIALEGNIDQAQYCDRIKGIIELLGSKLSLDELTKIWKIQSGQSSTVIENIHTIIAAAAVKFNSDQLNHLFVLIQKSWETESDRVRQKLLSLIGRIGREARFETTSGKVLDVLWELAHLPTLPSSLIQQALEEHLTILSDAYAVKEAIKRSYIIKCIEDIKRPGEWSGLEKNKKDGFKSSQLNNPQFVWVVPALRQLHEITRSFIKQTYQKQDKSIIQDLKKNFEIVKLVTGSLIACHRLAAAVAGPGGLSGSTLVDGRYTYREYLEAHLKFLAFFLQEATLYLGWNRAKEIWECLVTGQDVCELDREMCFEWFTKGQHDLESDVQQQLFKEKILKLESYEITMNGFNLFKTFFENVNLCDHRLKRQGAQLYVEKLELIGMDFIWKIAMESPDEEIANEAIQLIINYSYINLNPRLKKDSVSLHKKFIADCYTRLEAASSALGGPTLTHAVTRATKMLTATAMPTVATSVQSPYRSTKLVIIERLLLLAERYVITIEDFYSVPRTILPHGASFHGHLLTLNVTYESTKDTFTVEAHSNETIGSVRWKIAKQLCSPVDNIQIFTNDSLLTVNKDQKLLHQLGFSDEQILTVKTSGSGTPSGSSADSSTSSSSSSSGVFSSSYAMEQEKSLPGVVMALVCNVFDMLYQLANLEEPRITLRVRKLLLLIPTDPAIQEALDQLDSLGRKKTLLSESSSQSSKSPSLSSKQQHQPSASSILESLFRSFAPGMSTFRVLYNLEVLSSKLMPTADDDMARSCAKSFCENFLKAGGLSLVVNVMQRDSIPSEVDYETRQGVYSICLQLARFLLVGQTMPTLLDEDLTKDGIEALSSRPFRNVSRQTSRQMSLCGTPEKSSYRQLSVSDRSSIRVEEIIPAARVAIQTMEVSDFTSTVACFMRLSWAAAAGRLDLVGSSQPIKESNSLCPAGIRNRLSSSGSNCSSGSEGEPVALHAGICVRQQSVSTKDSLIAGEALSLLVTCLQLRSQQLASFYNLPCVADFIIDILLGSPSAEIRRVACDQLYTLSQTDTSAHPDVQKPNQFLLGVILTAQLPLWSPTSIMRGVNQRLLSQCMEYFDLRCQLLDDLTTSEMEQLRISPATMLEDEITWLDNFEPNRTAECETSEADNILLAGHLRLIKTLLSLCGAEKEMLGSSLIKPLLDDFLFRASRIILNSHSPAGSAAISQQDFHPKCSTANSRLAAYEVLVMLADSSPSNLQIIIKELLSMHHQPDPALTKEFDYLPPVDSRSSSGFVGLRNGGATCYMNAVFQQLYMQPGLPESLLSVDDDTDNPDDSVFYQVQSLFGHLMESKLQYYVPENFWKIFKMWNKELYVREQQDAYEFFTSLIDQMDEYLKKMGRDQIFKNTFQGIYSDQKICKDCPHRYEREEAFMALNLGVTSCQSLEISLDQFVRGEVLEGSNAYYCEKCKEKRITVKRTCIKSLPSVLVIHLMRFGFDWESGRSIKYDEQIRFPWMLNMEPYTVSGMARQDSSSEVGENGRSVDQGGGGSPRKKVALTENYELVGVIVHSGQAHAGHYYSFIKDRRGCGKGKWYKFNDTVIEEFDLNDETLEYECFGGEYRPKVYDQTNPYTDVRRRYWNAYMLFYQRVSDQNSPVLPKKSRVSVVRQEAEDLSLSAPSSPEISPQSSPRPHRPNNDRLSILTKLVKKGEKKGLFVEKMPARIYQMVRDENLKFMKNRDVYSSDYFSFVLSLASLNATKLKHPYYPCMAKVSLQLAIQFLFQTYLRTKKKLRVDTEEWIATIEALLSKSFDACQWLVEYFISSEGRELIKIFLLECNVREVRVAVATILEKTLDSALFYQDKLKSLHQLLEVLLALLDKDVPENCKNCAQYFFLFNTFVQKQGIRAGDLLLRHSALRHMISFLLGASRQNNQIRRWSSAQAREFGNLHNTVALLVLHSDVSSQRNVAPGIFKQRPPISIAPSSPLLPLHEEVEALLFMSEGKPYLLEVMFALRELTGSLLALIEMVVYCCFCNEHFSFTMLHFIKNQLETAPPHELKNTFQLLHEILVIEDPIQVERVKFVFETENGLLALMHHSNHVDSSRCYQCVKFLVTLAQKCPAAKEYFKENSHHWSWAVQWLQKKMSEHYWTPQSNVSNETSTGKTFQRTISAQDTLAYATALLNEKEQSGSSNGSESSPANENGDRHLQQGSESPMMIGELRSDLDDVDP

O=C(CCl)N1CCc2ccccc2C(O)C1 (centres undefined)
inactive: USP19 -0.315 | USP24 -0.483 | USP25 -0.343 | USP28 -0.698
